Structures are written as SMILES. Several values for one entry are separate records, joined by “and”; a condition that tells them apart may be missing. Equal values may be shown once. The panel holds about 83,000 compounds, 20% with a hit somewhere; the sample as a whole holds those more often.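 The test compound was applied at a single concentration to cells in 96-well plates for 48 hours, and percent growth was recorded.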 Activity calls are given as the source filed them. Rule for the calls: active = growth percent below 10; inactive = the rest.

The subject of this assay is HL-60(TB) leukemia. Briefly: NCI-60 one-dose screen, 48 h (100 = growth as untreated, 0 = no growth, -100 = all killed). The following applies: 10 µM unless noted.
On to `O=C(NC1C(O)OC(CO)C(O)C1O)NS(=O)(=O)c1ccc(Cl)cc1` (stereo not given), for which the growth is 93.4% (inactive).
The same measure for `CC(=O)N1C(=S)NC(=O)C1Cn1c(-c2ccccc2)nc2ccccc21` (stereo not given): 98.9% (inactive).
The same measure for `NCCN1CCN(c2nccc(-c3ccc4ccccc4c3)n2)CC1`: 34.3% (inactive); for `CC(c1ccccc1)n1ccnc1CO` (stereo not given): 101% (inactive).
The same measure for `CC(=O)c1ccc(NC(=O)Nc2ccc(S(=O)(=O)Nc3ccc(Cl)nn3)cc2)cc1`: 109% (inactive); for `C#CCOc1ccc2ncnc(Nc3cccc(NC(=O)C=C)c3)c2c1`: 63.1% (inactive); for `COc1ccc2c(c1)C(=O)/C(=C/c1ccccn1)CC2`: 75.5% (inactive).
As for `CC(=O)Nc1ccc(S(=O)(=O)Cl)cc1`, the growth was 103% (inactive).
The result for `CCCCCCC1(C)NCCO1` (stereo not given) reads 91.2% (inactive); that for `CC1(C)NCCC[C@]2(C)[C@H]3CC[C@@H]4[C@H]5[C@H](C(=O)/C=C/c6ccccn6)CC[C@]5(CO)CC[C@@]4(C)[C@]3(C)CC[C@@H]12`, -31.8% (active).
As to `Nc1cc(N)c(S(=O)(=O)O)cc1N=Nc1cc([N+](=O)[O-])ccc1O`, the growth is 92.5% (inactive).
The same measure for `O=C(/C=C/c1ccco1)c1ccc(Nc2nc(Nc3ccc(F)cc3)nc(Nc3ccc(Cl)cc3)n2)cc1`: -93.7% (active).
The result for `N#Cc1c(-c2ccc(C(F)(F)F)cc2)cc(N2CC(O)C2)n2c1nc1ccccc12` reads 118% (inactive).
The result for `CCCCN(CCCC)c1ccc(C(=O)O)cc1` reads 104% (inactive); that for `CCN(CC)CCSc1nc(-c2ccccc2)c(C#N)c(=O)[nH]1`, 114% (inactive).
With `CCOC(=O)CC[C@H](NC(=O)c1ccc(NC)c2ccccc12)C(=O)OCC`, the growth was 105% (inactive).
Turning to `CC[C@@H](C(=O)[C@H](C)[C@H](O)[C@@H](C)[C@H]1O[C@H]([C@@H](CC)C(=O)O)CC[C@H]1C)C1O[C@]2(C=C[C@@H](O)[C@]3(CC[C@@](C)([C@H]4CC[C@](O)(CC)[C@H](C)O4)O3)O2)[C@H](C)C[C@@H]1C` (stereo not given in full), the growth was -36.8% (active).
The same measure for `COc1ccc(C(O)c2cc3c(N)c(C(=O)Nc4ccccc4)sc3nc2C)cc1` (stereo not given): -68.5% (active); for `N#C/C(=C/c1ccc([N+](=O)[O-])cc1)n1nnc2cc(F)c(F)cc21`: 62.7% (inactive).
In the case of `Cc1c(Cc2ccccc2)c(=O)oc2c(C)c(OCC(=O)n3nc(C#N)cc3N)ccc12`, the growth was 101% (inactive).
The result for `CN1CCN(C(=O)c2ccc(NC(=O)Nc3ccc(-c4nc(N5CCOCC5)c5cccn5n4)cc3)cc2)CC1` reads 7.69% (active); that for `O=Cc1ccccc1C(=O)O`, 111% (inactive).
The same measure for `CCN(CC)CCCC(C)Nc1nc(-c2ccc(OC)cc2)nc2cc(Cl)ccc12` (stereo not given): 51.8% (inactive); for `Cc1cc(Cl)nc(N(CCNc2ccnc3cc(Cl)ccc23)Cc2ccco2)n1`: -47.7% (active).
On to `Clc1cnc(Nc2ccc(OCCN3CCCC3)cc2)nc1NCc1ccco1`, for which the growth was -26.5% (active).
The result for `Nc1ccc(O)c(C(=O)O)c1` reads 89.4% (inactive) and 104% (inactive) and 106% (inactive); that for `CN(C)c1ccc(/C=C(\C#N)c2ccccc2)cc1`, -9.62% (active) and 16% (inactive) and 9.8% (active); that for `CNc1ccc2nc3ccc(=[N+](C)C)cc-3sc2c1`, -22.9% (active) and 5.72% (active).
The result for `COc1cc(-c2nc(-c3nnc(-c4ccc(F)c(Cl)c4)o3)c3ccccn23)cc(OC)c1OC` reads 56.4% (inactive); that for `Cc1ccc(S(=O)(=O)Nc2sccc2-c2nc(-c3ccccc3)no2)cc1`, 105% (inactive).
The result for `O=C1C=C(Nc2ccccc2)c2ccccc2C1=O` reads 79.5% (inactive) and 101% (inactive); that for `Cc1ccc(S(=O)(=O)Nc2ccc3cc([N+](=O)[O-])ccc3c2[N+](=O)[O-])cc1`, 83.3% (inactive) and 31% (inactive).
For `COc1ccc2nc3cc(Cl)ccc3c(NCCCNC(C)=O)c2c1`, the growth is 57.7% (inactive).
As for `CN1CCN(c2ccc(C(=O)Nc3cccc(C#Cc4cccc5[nH]nc(N)c45)c3)cc2C(F)(F)F)CC1`, the growth was -36.1% (active).
For `O=[N+]([O-])c1ccc(N2CCN(Cc3ccccc3)CC2)c2c1no[n+]2[O-]`, the growth is -33.2% (active).
The result for `NC(N)=NC1CCCCC1` reads 94.4% (inactive); that for `Cc1cc(O)c2c(c1)C[C@H]1[C@@H]3CC[C@H]4CC(=O)CC[C@]4(C)[C@H]3CC(=O)[C@]21C`, 73.9% (inactive).
With `Cc1ccc2cccc([N+](=O)[O-])c2n1`, the growth is 93.2% (inactive) and 94.6% (inactive).
The same measure for `C=C(C)[C@@H]1CC[C@]2(C(=O)N3CCN(C)CC3)CC[C@]3(C)[C@H](CC[C@@H]4[C@@]5(C)CC(=C/c6ccncc6)/C(=N/O)C(C)(C)[C@@H]5CC[C@]43C)[C@@H]12`: 40.4% (inactive); for `O=C(NC[C@H](O)CN1CCc2ccccc2C1)c1cc(NC2COC2)ncn1`: 119% (inactive).
